Measured values: ChEMBL document CHEMBL1201862, “PubChem BioAssay data set” (2004)
The campaign covered roughly 400,000 compounds. About 2,100 (0.53%) were called active. Inconclusive results (about 14%) are left out. How the calls were made is not given here. Shown is part of a subset that was picked to be rich in actives.

target: Ataxin-2 (Homo sapiens) (UniProt Q99700); assay: qHTS for Inhibitors of ATXN expression.; assay type: functional
Sequence (Q99700 whole entry): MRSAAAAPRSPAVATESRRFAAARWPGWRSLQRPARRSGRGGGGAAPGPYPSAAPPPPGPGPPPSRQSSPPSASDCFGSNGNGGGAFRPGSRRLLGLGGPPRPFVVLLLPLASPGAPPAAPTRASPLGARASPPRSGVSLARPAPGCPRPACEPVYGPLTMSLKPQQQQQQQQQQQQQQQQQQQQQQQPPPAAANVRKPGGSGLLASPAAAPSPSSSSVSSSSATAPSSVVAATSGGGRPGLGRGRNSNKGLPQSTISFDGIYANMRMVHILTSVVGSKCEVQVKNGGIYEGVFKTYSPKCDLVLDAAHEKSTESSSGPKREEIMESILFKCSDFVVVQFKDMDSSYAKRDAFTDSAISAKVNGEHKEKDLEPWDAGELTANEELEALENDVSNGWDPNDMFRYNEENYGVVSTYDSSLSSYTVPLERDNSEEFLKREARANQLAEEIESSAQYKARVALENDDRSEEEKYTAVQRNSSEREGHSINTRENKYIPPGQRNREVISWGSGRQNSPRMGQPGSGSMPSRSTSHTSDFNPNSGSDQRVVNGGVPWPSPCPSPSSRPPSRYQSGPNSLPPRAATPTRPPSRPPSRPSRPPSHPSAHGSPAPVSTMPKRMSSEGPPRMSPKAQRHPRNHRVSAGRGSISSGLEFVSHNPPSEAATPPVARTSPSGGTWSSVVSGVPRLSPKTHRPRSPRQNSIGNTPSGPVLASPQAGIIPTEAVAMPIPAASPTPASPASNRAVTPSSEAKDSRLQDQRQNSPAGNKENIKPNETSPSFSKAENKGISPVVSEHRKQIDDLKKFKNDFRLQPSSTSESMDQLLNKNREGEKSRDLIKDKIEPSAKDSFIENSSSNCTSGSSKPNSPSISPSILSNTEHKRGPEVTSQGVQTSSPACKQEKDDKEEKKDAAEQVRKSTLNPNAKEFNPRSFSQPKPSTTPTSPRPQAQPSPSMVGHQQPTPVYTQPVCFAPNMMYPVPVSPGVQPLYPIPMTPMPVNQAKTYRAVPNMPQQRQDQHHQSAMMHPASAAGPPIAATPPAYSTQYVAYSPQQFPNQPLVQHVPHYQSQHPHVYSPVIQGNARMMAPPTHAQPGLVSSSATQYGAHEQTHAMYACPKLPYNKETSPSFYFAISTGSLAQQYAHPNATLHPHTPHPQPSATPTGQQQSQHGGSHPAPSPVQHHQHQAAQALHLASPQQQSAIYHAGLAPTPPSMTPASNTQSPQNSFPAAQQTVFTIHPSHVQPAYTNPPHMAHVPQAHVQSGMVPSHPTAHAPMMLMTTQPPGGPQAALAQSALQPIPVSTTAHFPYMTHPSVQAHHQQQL

Row | SMILES | Potency
1 | COc1cc(CC(=O)OCC(=O)N2CCCCC2C)cc(OC)c1OC (stereo not given) | inactive
2 | COc1ccc(CN2CCCC(N3CCN(c4cccc(Cl)c4)CC3)C2)cc1OC (stereo not given) | inactive
3 | Cc1nn(Cc2ccccc2)c(Cl)c1/C=N/NC(=O)c1cccnc1 | inactive
4 | CCOC(=O)Cc1c(C)nc2c(-c3ccc(Cl)cc3)c(C)nn2c1C | inactive
5 | CCO/C=C1/C(=O)N(c2ccccc2OC)C(=O)c2ccccc21 | inactive
6 | Cc1ccc(Cn2c(C(=O)O)c(CNCCc3ccco3)c3ccc(C)cc32)cc1 | 39.8 µM (active)
7 | COCCNC(=O)/C(=C/c1ccccc1Cl)c1ccccc1 | inactive
8 | COc1ccc(C2C=C(c3ccc(Br)cc3)Nc3nc(N4C(=O)CCC4=O)nn32)cc1 (stereo not given) | inactive
9 | Cc1cc(C)cc(N2C(=O)C=CC2=O)c1 | 28.2 µM (active)
10 | CCN1CCN(c2ccc(S(=O)(=O)N3CCCCC3)cc2NC(=O)c2ccc([N+](=O)[O-])o2)CC1 | 28.2 µM (active)
11 | C=CCN1C(=O)/C(=C/N(C)C)S/C1=N\S(=O)(=O)c1cccs1 | inactive
12 | CC(OC(=O)c1ccc(-n2cnnn2)cc1)C(=O)Nc1ccccc1[N+](=O)[O-] (stereo not given) | inactive
13 | Cc1ccc2nc(NCCC(=O)O)nc(-c3ccccc3)c2c1 | inactive
14 | O=c1c2ccccc2oc2ccc(C#CC3(O)CCCCC3)cc12 | 28.2 µM (active)
15 | COc1cccc(/C=C/c2nc(C#N)c(N3CCC(C(N)=O)CC3)o2)c1 | inactive
16 | C/C(=N\Nc1ccc([N+](=O)[O-])cc1)c1cc2ccccc2o1 | inactive
17 | O=C(c1cc2cc(Br)ccc2s1)N1CCOCC1 | inactive
18 | OCCN(CCO)c1nc(N2CCCCC2)c2nc(N(CCO)CCO)nc(N3CCCCC3)c2n1 | inactive
19 | Cc1ccc(OC(=O)c2ccncc2)c(C)c1 | inactive
20 | C#CCNC(=O)C[C@@H]1C[C@@]2(C(=O)OCC)CCCC=C2N(CCCCCCCC)C1=O | 20 µM (active)
21 | CCC1CCCCN1C(=O)c1ccc(OC2CCN(C(=O)COC)CC2)cc1 (stereo not given) | inactive
22 | CC(=O)c1ccccc1NC(=O)c1cc(S(=O)(=O)N2CCOCC2)ccc1N1CCCC1 | inactive

Row | SMILES | Potency
23 | COc1ccc(OCC(O)Cn2c(=N)n(Cc3ccccc3)c3ccccc32)cc1 (stereo not given) | 35.5 µM (active)
24 | N#Cc1cnn2c3c(cnc12)C(=O)N1CCc2ccccc2C1C3 (stereo not given) | inactive
25 | Cc1n[nH]c(C)c1N1C(=O)c2cccc3c(Br)ccc(c23)C1=O | inactive
26 | Cc1sc(-c2ccccn2)nc1OC(=O)c1ccc(F)cc1F | inactive
27 | COC(=O)C(=C/C(C)=C/c1cccnc1)C(=O)OC | 22.4 µM (active)
28 | N#C/C(=C\c1ccc2c(c1)OCCO2)C(=O)Nc1nccs1 | inactive
29 | CCc1cc(C(=O)c2ccc(C)cc2)c(NC(=O)CCl)s1 | 31.6 µM (active)
30 | Cc1c(C)c2cc3c(c(C)c2oc1=O)OCN(CCc1ccccc1)C3 | inactive
31 | C=Cc1ccc(Cn2c(C(=O)O)c(CNCc3cccs3)c3ccc(C)cc32)cc1 | 25.1 µM (active)
32 | COc1cccc(OC)c1C(=O)Nc1ccccc1Sc1ccccc1 | inactive
33 | COC(=O)C1=CN(C(C)C)C=C(C(=O)OC)C1c1cc(Br)c(OC)c(OC)c1 | inactive
34 | COc1ccc2c(Sc3ccc(Cl)cc3)c(C(=O)NCCCN3CCCCC3)[nH]c2c1 | 39.8 µM (active)
35 | COc1cccc2cc(C(=O)C3=C(O)C(=O)N(CCN4CCOCC4)C3c3ccc(Cl)cc3)oc12 (stereo not given) | inactive
36 | Cc1ccccc1CSc1nnc(-c2cnccn2)n1C | inactive
37 | COc1cc(/C=C2\C(=N)N3N=CSC3=NC2=O)cc(Br)c1OC(=O)c1ccco1 | inactive
38 | O=C(NCc1ccco1)c1cccc2c1C(=O)c1ccc(N3CCC(Cc4ccccc4)CC3)cc1S2(=O)=O | inactive
39 | CCCCn1cc[n+](-c2nc3ccccc3nc2[N-]S(=O)(=O)c2ccc(Cl)cc2)c1 | inactive
40 | C=CCNC(=S)N/N=C(\C)c1ccccn1 | 2.51 µM (active)
41 | COc1ccc2oc(=O)c(C(=O)N3CCN(C(=O)c4ccco4)CC3)cc2c1 | inactive
42 | COc1ccc(C2Nc3cc(OC)ccc3-n3cccc32)cc1 (stereo not given) | inactive
43 | O=C(CCl)Nc1cccc(S(=O)(=O)NC2=NCCC2)c1 | 12.6 µM (active)
44 | CC1(C)OC(=O)C(/C=N\Nc2c(Cl)cc(Cl)cc2Cl)=C(O)O1 | inactive

Row | SMILES | Potency
45 | CCc1c(C)sc(NC(=O)c2cc(-c3cc(OC)ccc3OC)on2)c1C#N | 22.4 µM (active)
46 | Cc1ccc(NC(=S)N/N=C/c2ccc([N+](=O)[O-])s2)cc1 | 39.8 µM (active)
47 | CC(=O)Nc1ccc(NS(=O)(=O)c2cc(-c3cnc(C4CC4)o3)ccc2C)cc1 | inactive
48 | O=c1c2nccnc2[nH]c(=S)n1Cc1ccccc1Cl | inactive
49 | CC1CCc2cc(F)ccc2N1C(=O)CCl (stereo not given) | 29.9 µM (active)
50 | Cc1cccc2c3c([nH]c12)CCNC3 | inactive
51 | O=C(/C=C/c1ccc(N2CCC(c3ccccc3)=N2)cc1)c1ccccc1 | inactive
52 | O=S(=O)(Oc1ccc(Cl)cc1)c1cccc2cccnc12 | inactive
53 | COc1ccc(Br)cc1/C=C/C(=O)NC(=S)Nc1ccc(Cl)c(C(=O)O)c1 | inactive
54 | CC(C)CC1C(=O)N(Cc2cn(Cc3ccco3)nn2)CCS(=O)(=O)N1Cc1ccc(-c2cccc(CO)c2)cc1 (stereo not given) | 35.5 µM (active)
55 | Cc1nc2ccc(Cl)cn2c1[N+](=O)[O-] | inactive
56 | CCOC(=O)N1CCC2(CC1)C(C#N)=C(N)Oc1c2sc2nc(C)cc(C)c12 | 25.1 µM (active)
57 | CCOc1ccc(NC(=O)/C(=C/Nc2ccccc2)C(C)=O)cc1 | inactive
58 | O=c1cc(CN2CCN(S(=O)(=O)c3cccc(Cl)c3)CC2)c2ccc(O)cc2o1 | inactive
59 | CC(NCC(O)COCCC12CC3CC(CC(C3)C1)C2)c1ccccc1 (stereo not given) | 39.8 µM (active)
60 | CCOc1ccc(CNC(=O)C2CCCN(c3nnc(C)c4c(C)n(-c5ccccc5)nc34)C2)cc1 (stereo not given) | 15.8 µM (active)
61 | COc1ccc(/C=c2\s/c(=C/C(=O)c3ccc(C)cc3)[nH]c2=O)c(OC)c1 | inactive
62 | COC(=O)Cc1c(C(=O)OC)nnn1-c1cccc(C(F)(F)F)c1 | inactive
63 | Cc1ccc(NC(=O)Cn2sc3ccccc3c2=O)cc1 | 25.1 µM (active)
64 | O=C(NCc1ccccc1)C(=O)NCC1OCCN1S(=O)(=O)c1ccc2c(c1)OCCO2 (stereo not given) | inactive
65 | O=C(Cc1ccc(Cl)cc1)Nc1ccc(-c2nnc(-c3ccco3)o2)cc1 | 39.8 µM (active)
66 | O=c1c2c(-c3ccccc3)csc2nc2c3ccccc3c(NCCN3CCOCC3)nn12 | inactive

Row | SMILES | Potency
67 | CCCCNC(=O)C[C@@H]1C[C@@]2(C(=O)OC)CCCCC=C2N(CCC2=CCCCC2)C1=O | 39.8 µM (active)
68 | COc1cc(OC)cc(N2C(=O)CSCC2=O)c1 | inactive
69 | COCc1nnc(NS(=O)(=O)c2ccc(OC)cc2)s1 | inactive
70 | CSCCC(NC(=O)C1CCCC1)c1nnc2ccccn12 (stereo not given) | inactive
71 | Cc1c(Cl)cccc1N/C(SCC(=O)N1CCCCCC1)=C(/C#N)c1nc2ccccc2s1 | 25.1 µM (active)
72 | O=C(c1nnsc1[S+]([O-])c1ccc(Cl)cc1)N1CCOCC1 (stereo not given) | 20 µM (active)
73 | Oc1cc(-c2nc3ccccc3s2)cc2c1OCCN(Cc1cccn1-c1ccccn1)C2 | 31.6 µM (active)
74 | CCc1cc(=O)oc2c(CN3CCCC3)c(O)c(Cl)cc12 | inactive
75 | CCC(C)(C)c1ccc(OCCCC[n+]2cccc(C)c2C)c(C(C)(C)CC)c1 | 31.6 µM (active)
76 | CC(=O)N1CCCc2cc(S(=O)(=O)N(C)CC(=O)Nc3ccccc3)ccc21 | inactive
77 | Cc1cccc(C2=NN(c3ccccc3)[C@H](CO)[C@H]2c2ccc(Cl)cc2)c1 | inactive
78 | COc1cccc(-c2ccc3c(N)c(C(=O)c4ccc(F)cc4)sc3n2)c1 | inactive
79 | O=C(OCCN1C(=O)c2cccc3c(N4CCOCC4)ccc(c23)C1=O)c1cccc(Cl)c1 | inactive
80 | C=Cc1ccc(Cn2c(C(=O)O)c(CNCCc3ccco3)c3ccc(C)cc32)cc1 | 22.4 µM (active)
81 | CCCCCCCCN1C(=O)[C@H](CC(=O)NCCC(C)C)C[C@@]2(C(=O)OCC)CCCC=C12 | 39.8 µM (active)
82 | CCCc1nc2c(=O)n(C)c(=O)nc-2n(C)n1 | 8.44 µM (active)
83 | CC(=O)Nc1ccc2cc3ccc(NC(C)=O)cc3nc2c1 | inactive
84 | CC(C)(C)c1cc(CP(=O)(c2ccccc2)c2ccccc2)cc(C(C)(C)C)c1O | inactive
85 | OC[C@@H]1[C@@H](c2ccccc2)C(c2ccccc2)=NN1c1ccccc1 | inactive
86 | COc1ccc(F)cc1S(=O)(=O)Nc1cccc(-c2ccc(N3CCCCCC3)nn2)c1 | 39.8 µM (active)
87 | Cc1ccc(C2=CC(c3ccc(N(C)C)cc3)n3nnnc3N2)cc1 (stereo not given) | inactive
88 | Cc1cc(C)n2nc(SCC(=O)Nc3ccc(F)c(F)c3F)nc2n1 | inactive

Row | SMILES | Potency
89 | CCOc1ccc(S(=O)(=O)NCC(c2ccc3c(c2)OCO3)N2CCN(C)CC2)cc1 (stereo not given) | inactive
90 | CC1CCCCC1NC(=O)COC(=O)c1c2c(nc3ccccc13)/C(=C/c1ccco1)CC2 (stereo not given) | inactive
91 | CCOC(=O)c1c(NC(=O)c2ccco2)n(C2CCCCC2)c2nc3ccccc3nc12 | inactive
92 | COc1ccc(C=Cc2ccc3ccccc3n2)c(OC)c1 | inactive
93 | CC(=O)c1c(C)[nH]c(C(=O)OCC(=O)c2ccc3c(c2)NC(=O)CO3)c1C | inactive
94 | NC(=NOC(=O)Cc1ccccc1[N+](=O)[O-])c1cccc(Br)c1 | inactive
95 | Oc1c(C(c2ccccn2)N2CCC(Cc3ccccc3)CC2)cc(Cl)c2cccnc12 (stereo not given) | inactive
96 | CCCCCCc1cc2cc(S(=O)(=O)c3ccc(F)cc3)c(=O)oc2cc1O | inactive
97 | Nc1ccc(C(=O)NCc2ccccc2)cc1 | inactive
98 | CN1/C(=C/C(=O)c2nc(S(C)(=O)=O)ncc2Cl)C(C)(C)c2ccccc21 | 31.6 µM (active)
99 | CC1=CC2=NC(=O)/C(=C/c3coc4ccccc4c3=O)C(=N)N2O1 | inactive
100 | COc1ccc(OC(C)C(=O)Nc2ccc(F)cc2F)cc1 (stereo not given) | inactive
101 | CCCC(=O)Nc1ccc(C(=O)COC(=O)C2CC2C)cc1 (stereo not given) | inactive
102 | O=C(NCc1ccncc1)c1ccc(NS(=O)(=O)c2ccc(F)cc2)cc1 | inactive
103 | CN(C)CCCN(C(=O)C1COc2ccccc2O1)c1nc2ccc(F)cc2s1 (stereo not given) | inactive
104 | COc1ccc(/C=C/CN2CCCC(CCC(=O)NCc3ccc(F)c(F)c3)C2)cc1 (stereo not given) | inactive
105 | CCS(=O)(=O)N1CCN(Cc2c[nH]c3ccccc23)CC1 | inactive
106 | O=C(C[n+]1ccc2c(c1)nnn2-c1ccccc1)c1ccc(Cl)cc1 | inactive
107 | CC1(C)C(=O)C=CC(=O)C(C)(C)C(=O)C=CC(=O)C(C)(C)C2=CC=C(O2)C(C)(C)C(=O)C=CC1=O | 39.8 µM (active)
108 | Cc1cc(C(=O)NNc2c(Cl)cccc2Cl)no1 | inactive
109 | COc1ccc(-c2ccc(/C=N/NC(=O)c3cccnc3)o2)c([N+](=O)[O-])c1 | inactive
110 | CC(C)(C)c1ccc(C2Sc3ccccc3NC3=C2C(=O)c2ccccc23)cc1 (stereo not given) | 39.8 µM (active)
